# Assay outcomes deposited in PubChem BioAssay by several laboratories.
# AMPAR-TARP mod – modulators of GluA2-stargazin AMPA receptor complexes, primary screen, cell-based, membrane potential dye; 40,000 compounds, 3.5% hits; AID 1259245, 2017; HEK293 GluA2+stargazin, membrane potential dye (FDSS), glutamate EC50; hits were called plate by plate, in both directions; Voltage-dependent calcium channel gamma-2 subunit (Mus musculus) + Glutamate receptor 2 …; calls only at 30 µM;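 active = any of four per-well response measures lying three or more SD from its plate-wide compound average, in either direction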
# Target sequence (O88602 whole entry, looked up): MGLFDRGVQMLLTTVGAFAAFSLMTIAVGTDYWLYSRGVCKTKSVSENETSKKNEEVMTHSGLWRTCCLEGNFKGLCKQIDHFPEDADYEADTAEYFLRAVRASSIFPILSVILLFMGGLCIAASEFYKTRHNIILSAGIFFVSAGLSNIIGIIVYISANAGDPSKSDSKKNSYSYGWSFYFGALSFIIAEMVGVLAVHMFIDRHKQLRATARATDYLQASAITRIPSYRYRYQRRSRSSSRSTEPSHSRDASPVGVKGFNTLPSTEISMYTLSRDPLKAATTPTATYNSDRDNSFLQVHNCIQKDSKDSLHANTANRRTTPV
# Target sequence (P19491 whole entry, looked up): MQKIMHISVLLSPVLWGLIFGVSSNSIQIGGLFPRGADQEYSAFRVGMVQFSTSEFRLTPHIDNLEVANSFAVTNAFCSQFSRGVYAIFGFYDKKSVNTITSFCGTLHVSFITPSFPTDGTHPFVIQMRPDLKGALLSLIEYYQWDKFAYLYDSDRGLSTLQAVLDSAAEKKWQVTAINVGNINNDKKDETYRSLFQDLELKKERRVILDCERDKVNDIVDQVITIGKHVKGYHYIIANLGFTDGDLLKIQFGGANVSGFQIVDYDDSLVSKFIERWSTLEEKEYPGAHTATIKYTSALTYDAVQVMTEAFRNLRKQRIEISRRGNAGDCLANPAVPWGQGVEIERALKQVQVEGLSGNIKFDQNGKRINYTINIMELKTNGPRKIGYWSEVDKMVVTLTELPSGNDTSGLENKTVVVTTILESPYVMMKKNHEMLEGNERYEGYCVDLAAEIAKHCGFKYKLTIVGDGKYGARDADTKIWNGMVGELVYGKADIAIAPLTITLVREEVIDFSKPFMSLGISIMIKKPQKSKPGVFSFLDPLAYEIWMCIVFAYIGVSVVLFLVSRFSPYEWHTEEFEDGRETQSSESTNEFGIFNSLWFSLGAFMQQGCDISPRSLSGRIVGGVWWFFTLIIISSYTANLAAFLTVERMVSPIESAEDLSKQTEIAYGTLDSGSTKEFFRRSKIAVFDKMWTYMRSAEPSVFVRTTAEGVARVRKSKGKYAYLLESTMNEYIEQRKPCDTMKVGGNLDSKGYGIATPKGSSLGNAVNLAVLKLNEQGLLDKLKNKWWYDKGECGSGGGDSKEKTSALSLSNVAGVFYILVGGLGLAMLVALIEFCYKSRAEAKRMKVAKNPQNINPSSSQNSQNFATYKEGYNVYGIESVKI
# GIRK2 activator – activators of NPY4-receptor-primed GIRK2 channels, summary, cell-based, HEK293, thallium flux; G protein-activated inward rectifier potassium channel 2 (Homo sapiens), P48051; HEK293 GIRK2/NPY4 cells, thallium flux fluorescence; activation (% efficacy), % for hits at 37.5 µM; 34,000 tested, under 10 active; AID 1259324, 2017;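 active = primary screen hit, no activity in plain HEK293 cells, and in GIRK2-only cells above 5% efficacy rising with concentration; inactive = the rest, including fluorescent compounds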;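 note: efficacy is normalized control-subtracted fluorescence 15 s after thallium addition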
# * = called active by the depositor; i = inactive; . = no result given; + = active, no number. Many of the other results were omitted from the sample, so hits are more common in it than they were.
SMILES,AMPAR-TARP mod,GIRK2 activator
CCOc1cc(C)ccc1S(=O)(=O)NC1CC(C)(C)NC(C)(C)C1,i,.
Cc1cc(C)n(-c2cc(N3CCCC(C(=O)NCc4ccco4)C3)ncn2)n1 (stereo not drawn),+,i
Cc1ccc(-c2ccc(SCC(=O)NC3CCCCC3)nn2)c(C)c1,+,i
COc1cccc(C(=O)Nc2ccc(N3CCCCC3=O)cc2)c1,i,i
CCOC(=O)c1ccc(NC(=O)CCCS(=O)(=O)c2ccccc2)cc1,i,i
CNC(=O)CSc1nc(-c2ccccc2)c(NC(=O)C(C)(C)C)s1,i,i
Cc1nnc2ccc(N3CCN(S(=O)(=O)c4ccccc4Cl)CC3)nn12,+,i
Cc1cccc(NC2SC(=O)N(C(C)C)C2=O)c1 (stereo not drawn),i,i
Nc1nc2ccc(S(=O)(=O)N3CCCCC3)cc2s1,+,i
CCOc1ccc(-c2ccc(C)c(NC(=O)c3ccc(S(=O)(=O)N(C)C)cc3)c2)nn1,i,i
O=C(NC(c1ccccc1)c1ccccc1)c1ccc(S(=O)(=O)NCc2ccco2)o1,+,i
COc1cn(CC(=O)NC2CCCCC2)c(CSc2ccccc2)cc1=O,+,.
COC(=O)c1ccc(NC(=O)c2cc(-c3ccco3)nc3c2c(C)nn3C2CCS(=O)(=O)C2)cc1 (stereo not drawn),i,i
COc1ccc(OCC(=O)Nc2ccc3c(c2)N(C(=O)C(C)(C)C)CC3)cc1,i,i
Cc1ccc(S(=O)(=O)N2CCN=C2SCc2ccc(Br)cc2)cc1,i,.
CCOC(=O)Nc1nc(CC(=O)NCc2ccc(C)cc2)cs1,.,i
CN1C(=O)Cc2cc(NC(=O)/C=C/c3ccccc3)ccc21,+,i
COc1ccc(-n2nnc3c(N4CCN(C(=O)c5ccccc5C(F)(F)F)CC4)ncnc32)cc1,i,.
O=C(Nc1nc2c(s1)CSc1ccccc1-2)c1cc2ccccc2o1,+,.
O=C(NC12CC3CC(CC(C3)C1)C2)N1CCC(c2cccs2)CC1,+,i
O=c1c2ccccc2nc(SCc2nc(-c3cccs3)no2)n1Cc1ccc(F)cc1,i,.
CCOc1ccccc1C(=O)N1CCN(c2ncnc3c2nnn3-c2ccc(OC)cc2)CC1,+,.
C=CCn1c(=O)c2c(nc3n(-c4cc(C)ccc4OC)c(-c4ccccc4)cn23)n(C)c1=O,i,.
O=C(NCC(O)(c1cccs1)C1CC1)C(=O)Nc1ccccc1Cl (stereo not drawn),i,i
CC(=O)Nc1cccc(NC(=O)c2cc3c(=O)n(C)c(=O)n(C)c3s2)c1,+,i
SMILES,AMPAR-TARP mod,GIRK2 activator
C=CCN1CC(c2nc3ccccc3n2Cc2cccc(C)c2)CC1=O (stereo not drawn),+,.
COc1cc(N2CCN(C(=O)c3ccc(Br)o3)CC2)nc(OC)n1,i,i
CN(C)c1ccc(-c2noc(-c3cc4ccc(O)cc4oc3=O)n2)cc1,+,i
O=C(Nc1ccc(N2CCCCC2=O)cc1)c1ccccc1C(F)(F)F,i,i
CCC(=O)Nc1nc2ccc([N+](=O)[O-])cc2s1,+,i
COC(=O)c1sccc1S(=O)(=O)NCc1nn(C)c(=O)c2ccccc12,i,i
Cc1cc(C)c2c(=O)[nH]c(SCC(N)=O)nc2n1,+,.
Cc1cc(C(=O)Nc2ccccc2-c2nc3ccccc3[nH]2)on1,i,i
CC(C)COC(=O)Nc1nc(CC(=O)Nc2ccccc2C(N)=O)cs1,.,i
COC(=O)c1ccccc1NC1=C/C(=N/S(=O)(=O)c2ccc(F)cc2)c2ccccc2C1=O,+,.
Cc1ccccc1CC1S/C(=N/c2ccccn2)NC1=O (stereo not drawn),i,.
CCCc1ccc(S(=O)(=O)Nc2ccc3c(c2)N(C(=O)C(C)(C)C)CC3)cc1,+,i
S=c1nc(NCc2ccc(Cl)c(Cl)c2)c2ccccc2[nH]1,i,i
CSCCC(C)(O)CNS(=O)(=O)c1ccc(Br)s1 (stereo not drawn),i,.
O=S(=O)(NCCOc1ccc(-c2ccc(F)cc2)nn1)c1ccc(Br)cc1,+,i
COc1ccc(-n2nc3c(c2NC(=O)C(=O)N2CCCCC2)CS(=O)(=O)C3)cc1,i,i
CSc1ccccc1C(=O)Nc1ccc2ncsc2c1,i,i
COc1ccc(N2CCCS2(=O)=O)cc1NC(=O)Nc1ccc(Cl)c(Cl)c1,i,i
CN(C)CCCN1C(=O)C(=O)C(=C(O)c2ccc(Cl)cc2)C1c1ccccn1 (stereo not drawn),.,i
CCn1c(=O)c2c(nc3n(-c4ccc(OC)cc4)c(C)c(C)n23)n(C)c1=O,i,.
O=C(Nc1ccc2ncsc2c1)c1ccc(S(=O)(=O)N2CCc3ccccc3C2)cc1,i,i
CCOc1cc(C(=O)Nc2ccc3c(c2)CCC(=O)N3C)cc(OCC)c1OCC,i,.
CCCS(=O)(=O)N1CCCc2cc(NS(=O)(=O)c3cc(C)ccc3OCC)ccc21,i,.
CC(O)(CNC(=O)/C=C/c1ccc2c(c1)OCO2)c1ccccc1 (stereo not drawn),i,i
Cn1c(O)c(N=Nc2nc3c(c(=O)[nH]c(=O)n3C)n2CCCOc2ccccc2)c(=O)n(C)c1=O,i,.
SMILES,AMPAR-TARP mod,GIRK2 activator
CCn1ccc(C(=O)N(CC2CCCO2)c2nc3c(C(C)C)cccc3s2)n1 (stereo not drawn),.,i
Cc1ccnc(Nc2ccc(NCCNC(=O)c3ccco3)nn2)c1,.,i
COc1ccc(N(C)S(=O)(=O)c2ccsc2-c2nc(-c3ccc(SC)cc3)no2)cc1,+,i
COc1ccc(Cl)cc1C(=O)Nc1sc(SCC(N)=O)nc1-c1ccccc1,i,i
Cc1ccc2nc(NC(=O)c3ccc(S(=O)(=O)C(C)C)cc3)sc2c1,+,.
CCSc1nn(CC(=O)Nc2cccc(SC)c2)c(N)c1S(=O)(=O)c1ccc(C)cc1,i,.
COC(=O)CN1N=C(C(C)(C)C)Cn2c1nc1c2c(=O)n(C)c(=O)n1C,i,i
COc1cc(C(=O)Nc2cccc(N3CCCCC3=O)c2)c([N+](=O)[O-])cc1OC,i,i
O=C(Nc1ccc2c(c1)CN(C(=O)C1CC1)CC2)c1ccc2nsnc2c1,+,i
CN1C(=O)C(=C2C=C(c3ccccc3)N(Cc3ccco3)C3=C2CCCC3)C(=O)N(C)C1=O,+,.
Cc1cccc(C)c1NC(=O)COc1ccc2c(C)cc(=O)oc2c1C,i,.
Cc1c(C(=O)NCc2ccco2)c(C(F)(F)F)nn1Cc1ccc(F)cc1,i,i
COc1ccc2nc(-c3cccc(NC(=O)c4c(F)cccc4F)c3)cn2n1,i,i
Cn1nnc2c(SCC(=O)NCc3ccc4c(c3)OCO4)ncnc21,i,i
O=C(Cn1nc2c(cc1=O)CCCC2)Nc1cccc2ccccc12,i,i
Cc1ccccc1CN(c1ccc(F)cc1)S(=O)(=O)c1ccc2nncn2c1,i,i
COc1ccc(-c2nc(SC(CC(=O)NCCc3ccccc3)c3ccc(OC)cc3)n[nH]2)cc1 (stereo not drawn),+,.
CC(C)(C)OC(=O)N1CCC(CO)CC1,i,i
O=C(CN1CC(c2nc(-c3cccc(C(F)(F)F)c3)no2)C1)c1ccccc1,.,i
COc1cccc(NC(=O)Cn2c(=O)c(CNc3ccccc3)cc3ccc(OC)cc32)c1,+,.
CCc1cc(=O)[nH]c2cc(NC(=O)c3ccc(OC(F)(F)F)cc3)ccc12,.,i
O=C1c2ccc(-n3c(=O)c4ccccc4c4ccccc4c3=O)cc2C(=O)N1c1ccccc1,i,.
CC(=O)c1ccc(N2CCN(C(=O)Cc3csc(-n4cccc4)n3)CC2)cc1,i,i
